# A selection: hits, their analogues and other compounds. The true share with any hit is near 3.1%.
# PPC-1+TRAIL kill – compounds killing PPC-1 cancer cells with TRAIL present, primary screen, TRAIL potentiator project, ATPLite luminescence, uHTS | PPC-1 cells + TRAIL, ATPLite viability luminescence | cell killing (% activity), % at 4 µM or 5 µM | hit rate 0.41% among 220,000;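 active = cell killing above 50% in the first pass at 4 µM, then a duplicate retest at 5 µM averaging 50% or more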;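 also: plate controls were cells with TRAIL plus DMSO for no effect and medium-only wells lacking cells for full effect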
# C8 TRAIL sens – viability loss with TRAIL in NB7+C8 cells, primary screen, TRAIL sensitizer project, cell-based, ATPlite luminescence | AID 624354, 2012 | inhibition (viability loss, TRAIL sensitization), % at 10 µM | hit rate 1% among 360,000;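 active = compounds causing at least 50% loss of cell viability in the single-dose screen, relative to plate controls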
# CF NFkB block – inhibitors of PAF-induced NF-kB signaling, primary screen, cell-based, GFP fluorescence, uHTS | KKLEB NF-kB-GFP reporter, GFP fluorescence overnight | inhibition, % at 5 µM | hit rate 0.86% among 360,000;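 active = at least 50% inhibition at 5 µM, scaled per plate between neutral and stimulator controls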;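 also: PAF is a Pseudomonas aeruginosa culture filtrate used as stimulus; plate controls were PAF-stimulated DMSO wells for no effect and unstimulated DMSO wells for full effect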
# Peg3 prom inh-1 – Peg3 promoter-driven luciferase inhibitors, primary screen, cell-based, HeLa, luciferase luminescence. HeLa PEG-Prom luciferase reporter, overnight. hit rate 1.7% among 360,000. AID 588405, 2011. inhibition, % at 20 µM;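 active = inhibition of at least 50% at 20 µM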
# KKLEB tox – cytotoxicity in KKLEB CF airway cells, primary screen, cytotoxicity control for CF NF-kB inhibitor project, cell-based, uHTS, fluorescence assay plates. AID 602141, 2011. hit rate 0.36% among 360,000. activity change (cytotoxicity), % at 5 µM. KKLEB CF airway cells viability, ATPlite luminescence, overnight; hits give low values; cells stimulated with P. aeruginosa culture filtrate;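 active = corrected activity change at or below -50% at 5 µM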
# HIF-2a inh – HIF-2a reporter inhibitors, primary screen, luminescence, 786-0 RCC cells. 786-0 RCC cells HIF-2a reporter, luciferase luminescence, overnight. inhibition, % at 18.8 µM. hit rate 0.72% among 360,000. AID 624352, 2012;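 active = inhibition of the luminescence signal of 40% or more relative to plate controls, in a single-dose primary screen at 18.75 µM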
# Peg3 prom inh-2 – Peg3 promoter reporter inhibitors, retest, confirmation, cell-based, HeLa, luciferase reporter, single concentration. shares compounds with Peg3 prom inh-1. HeLa PEG-Prom luciferase reporter, luminescence, overnight. inhibition, % at 20 µM. hit rate 84% among 1,300. AID 602417, 2012;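 active = at 20 µM dose, 40% or more inhibition averaged across four replicates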
# * = called active by the depositor; x = not tested or not shown.
SMILES,PPC-1+TRAIL kill,C8 TRAIL sens,CF NFkB block,Peg3 prom inh-1,KKLEB tox,HIF-2a inh,Peg3 prom inh-2
Cc1ccc(C)c(Oc2ncnc(N)c2[N+](=O)[O-])c1,-4,1,-5,1,1,17,x
CC1CCN(c2ccc(-c3cccs3)nn2)CC1,x,97*,-22,82*,-81*,78*,78*
Clc1ccccc1OCc1nc(-c2ccccn2)no1,16,28,1,-202,-5,-99,x
O=C(/C=C/c1ccccc1)NC(=S)Nc1ccccc1C(=O)NC1CCCCC1,6,4,9,28,4,14,x
Nc1c(Cl)c(Cl)nc(C(=O)OCC(=O)N2CCCC2=O)c1Cl,x,10,19,8,4,10,x
CC[C@H](C)[C@H]1O[C@]2(CC[C@@H]1C)C[C@@H]1C[C@@H](CC=C(C)[C@@H](O[C@H]3C[C@H](OC)[C@@H](O[C@H]4C[C@H](OC)[C@@H](O)[C@H](C)O4)[C@H](C)O3)[C@@H](C)C=CC=C3CO[C@@H]4[C@H](O)C(C)=C[C@@H](C(=O)O1)[C@]34O)O2,x,71*,56*,84*,-51*,53*,38
COc1cc(/C=C/c2ccc3cccc(O)c3n2)ccc1O,x,15,-40,103*,1,-296,57*
Cc1cccc(C(=O)O/N=C(\N)c2ccccn2)c1,x,87*,-16,56*,-20,32,40*
CN(C)CCNC(=O)/C(=C/c1ccc(-c2ccc(Cl)cc2)o1)NC(=O)c1ccccc1,23,16,30,100*,-18,8,97*
O=c1c2cc(N3CCOCC3)ccc2[nH]c(=S)n1CCCN1CCCC1,11,5,-9,4,-2,16,x
Oc1ccc(Cl)c(CN2CCN(c3ncc(Cc4ccccc4)cn3)CC2)c1,x,-15,x,x,x,-8,x
CC(=O)N/N=C\c1ccccc1OC/C=C/c1ccccc1,x,15,-28,-262,7,-104,x
CC(C)[C@@H]1Cc2[nH]n(C)c(=O)c2[C@H](c2ccc(F)cc2)O1,x,9,x,x,x,12,x
CC(C)Cc1ccc(C(C)C(N)=NCCc2ccccc2)cc1 (configuration not stated),x,26,10,104*,-28,10,99*
CC(=O)NCCNc1nc2cc(-c3cscc3C)sc2c(=O)n1C,x,-16,-4,-7,-2,-14,x
COc1ccc(CCn2c(=N)c(C(=O)NC3CCCC3)cc3c(=O)n4cccc(C)c4nc32)cc1,x,28,-19,99*,-3,-10,64*
CC1CC(C)C(=O)C(C(CC2CC(=O)NC(=O)C2)OC(=O)CC(=O)c2ccccc2)C1 (configuration not stated),x,9,66*,81*,-14,27,83*
CC1(C)CC(NCCN2CCN(C3=CC(=C(C#N)C#N)CC(C)(C)C3)CC2)=CC(=C(C#N)C#N)C1,43,7,9,50*,-9,9,44*
COc1cc2oc(=O)cc(-c3ccc(-c4ccc(C)cc4)cc3)c2c(OC)c1OC,x,2,40,-4,-8,2,x
COc1ccc(C(=O)O/N=C(\N)c2ccc(OC)c(OC)c2)c(OC)c1,x,17,-9,-131,11,-116,x
O=C(Nc1ccccn1)c1ccc([N+](=O)[O-])o1,5,17,31,-6,-4,-12,x
O=[N+]([O-])c1ccc2oc(C(O)c3cccc(Cl)c3)cc2c1 (configuration not stated),x,-16,12,18,-9,2,x
CCCCCCOc1ccc(/C(C)=N/NC2=NCCN2)cc1,x,14,18,108*,-19,-2,98*
C=C(C)Cn1c(SCC(=O)N/N=C/c2c(O)ccc3ccccc23)nc2ccccc2c1=O,17,3,12,61*,-18,19,64*
CCc1nc(Nc2ccc(N3CCN(C(C)=O)CC3)cc2)c2oc3ccccc3c2n1,16,13,-11,79*,1,-59,68*
SMILES,PPC-1+TRAIL kill,C8 TRAIL sens,CF NFkB block,Peg3 prom inh-1,KKLEB tox,HIF-2a inh,Peg3 prom inh-2
COc1ccc(C(=O)NCCCNC(=O)c2ccc(C)nc2)cc1,x,12,-25,3,9,0,x
COc1cc(/C=C2\SC(=Nc3ccccc3OC)NC2=O)ccc1O,x,15,51*,64*,-31,16,68*
Cc1cc(=O)c(C(=O)Nc2cccc(C(=O)NC3CC3)c2)nn1-c1ccccc1,x,-6,-15,0,9,8,x
CC12CCC3c4ccc(OCC(=O)O)cc4CCC3C1CCC2=O (configuration not stated),x,24,9,1,6,16,x
Cc1cc(C)c(S(=O)(=O)Nc2ccc3c(c2)CCC3)c(C)c1,7,-13,25,51*,-1,17,41*
CN(C)c1ccc(N2C(=NC(=O)COc3ccccc3)SC3CS(=O)(=O)CC32)cc1 (configuration not stated),x,-11,-4,-35,4,-16,x
CCNC(=O)C1(C)CCCN(C(=O)c2cccnc2Oc2ccccc2)C1 (configuration not stated),x,-2,-11,9,4,6,x
O=C(C=Cc1ccccn1)c1ccccc1,x,-1,36,101*,-13,-38,87*
CCCCN1CC(COCc2ccccc2)Oc2cccc(Oc3ccc(OC)cc3)c2S1(=O)=O (configuration not stated),x,-8,6,4,8,15,x
O=C1C(C=Nc2ccccc2O)=C(O)c2ccccc21,24,46,-4,-201,-5,-202,x
Cn1c(N)c(C(=O)COC(=O)c2ccccc2C(=O)c2ccccc2)c(=O)n(C)c1=O,x,4,-4,7,3,15,x
COc1cc(C(=O)OCC(=O)N2CCNC2=O)cc(Cl)c1OC,x,11,-21,13,16,11,x
COc1ccc(-c2sc3ccccc3c2-c2ccc(O)cc2)cc1,x,-5,1,42,12,6,x
C=C(C)COc1ccc(-c2[nH]ncc2-c2ccccc2)c(O)c1,7,-1,6,12,-2,14,x

# Source: PubChem (Sanford-Burnham Center for Chemical Genomics)
